IL1B secr inh: blocks inflammasome-driven IL-1 beta release; THP-1 LPS/ATP IL-1B secretion, AlphaLISA, 16 h; active compounds read low; activity change, % at 57.5 µM; actives 4.7% (n = 360,000); in the data active = activity change below about -50%; inconclusive = mostly about -30% to -49%; note: % is set by controls: 0 for no effect and ±100 for the full control effect
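THP-1 cells pretreated 1 hr with compounds (up to 57.5 uM final), then stimulated with LPS (250 ng/mL final) plus ATP (1.25 mM final); secreted IL-1B measured by AlphaLISA after 16 hr, decreased signal indicating inhibition.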
HepG2 viability: kills HepG2 cells in TGF-b inhibitor counter-screen; HepG2 CAGA-GFP viability, ATP luminescence, 18 h; AID 588856; Potency, µM (highest dose often 46.1 µM), for the others: at the highest dose activity change, negative = cytotoxicity, usual class: cytotoxic; actives 0.76% (n = 410,000); note: potency is the fitted concentration of half-maximal effect
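CellTiter-Glo luminescence gave cytotoxicity after 18 hours at 37 degrees C. The cells were HepG2 CAGA-GFP in 1% FBS DMEM, stimulated with 500 pg/mL TGF-beta after compound addition. %Activity was normalised to no-cell wells (complete cell-killing) and DMSO (no toxicity), and curves were fitted and classified.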
TGFb SMAD3 inh: blocks TGF-b signaling. HepG2 CAGA-GFP TGF-b/SMAD3 reporter, GFP fluorescence, 18 h; TGF-beta stimulated, 500 pg/mL final. Potency, µM (top dose mostly 46.1 µM), for the others: at the highest dose activity, negative = inhibition, usual class: inhibitors. actives 1.2% (n = 410,000). AID 588855; note: potency is the fitted concentration of half-maximal effect; % is set by controls: 0 for no effect and ±100 for the full control effect; nearly all actives have a fitted effect of over 65% in size
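Inhibition of TGF-beta-driven CAGA-GFP reporter expression in HEPG2 cells is measured by cellular GFP fluorescence after 18 h stimulation with 500 pg/mL recombinant TGF-beta in 1% FBS medium at 37 degrees C.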
TDP1 block: inhibitors of human tyrosyl-DNA phosphodiesterase TDP1. Q9NUW8. recombinant TDP1, AlphaScreen DNA substrate cleavage. Potency, µM (highest dose often 130 µM), for the others: at the top dose activity change, negative = inhibition, actives largely listed as inhibitors. actives 0.28% (n = 350,000); note: potency is the fitted concentration of half-maximal effect; % is set by controls: 0 for no effect and ±100 for the full control effect; nearly all actives have a fitted effect of over 40% in size
Target sequence (Q9NUW8 whole entry, looked up): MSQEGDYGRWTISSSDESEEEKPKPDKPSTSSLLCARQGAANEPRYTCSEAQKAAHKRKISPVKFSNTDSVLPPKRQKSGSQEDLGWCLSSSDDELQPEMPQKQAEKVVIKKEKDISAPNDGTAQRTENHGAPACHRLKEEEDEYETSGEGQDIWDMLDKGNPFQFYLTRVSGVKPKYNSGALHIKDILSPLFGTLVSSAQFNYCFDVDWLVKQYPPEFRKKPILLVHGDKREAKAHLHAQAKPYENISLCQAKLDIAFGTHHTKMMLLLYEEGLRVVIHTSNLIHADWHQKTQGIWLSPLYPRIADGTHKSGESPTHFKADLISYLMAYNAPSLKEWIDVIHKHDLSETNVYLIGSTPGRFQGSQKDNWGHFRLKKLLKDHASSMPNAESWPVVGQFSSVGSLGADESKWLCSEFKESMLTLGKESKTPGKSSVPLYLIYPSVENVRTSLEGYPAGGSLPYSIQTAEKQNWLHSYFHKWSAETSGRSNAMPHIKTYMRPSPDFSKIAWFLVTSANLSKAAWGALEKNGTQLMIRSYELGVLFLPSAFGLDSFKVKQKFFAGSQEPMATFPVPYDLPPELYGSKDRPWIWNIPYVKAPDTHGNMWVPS
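Here, a 5' biotin and 3' phosphotyrosine-FITC DNA oligonucleotide reports Tdp1 activity: intact substrate bridges AlphaScreen beads, while cleavage leaves a 3' phosphate and drops signal. All incubations at room temperature.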
DT40 TDP1 CPT: growth inhibition of DT40 Tdp1-/-;hTDP1 cells with camptothecin (screen for TDP1 inhibitors); Potency, µM (titrated, usually from 46.2 µM), without a hit: top-dose activity change, negative = growth inhibition, hits mostly inhibitors; chicken DT40 Tdp1-/-;hTDP1 cells + 20 nM CPT, ATP luminescence, 48 h; AID 686979; actives 12% (n = 420,000); note: potency is the fitted concentration of half-maximal effect; % is set by controls: 0 for no effect and ±100 for the full control effect; nearly all actives have a fitted effect of over 55% in size
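Chicken DT40 Tdp1-/- cells stably complemented with human TDP1 were seeded at 400 cells/well in medium containing 20 nM camptothecin, exposed to pin-transferred compounds, and grown at 37 °C for at least 48 hr. Viability was read as ATP luminescence.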
TDP1 cell noCPT: qHTS for Inhibitors of human tyrosyl-DNA phosphodiesterase 1 (TDP1): qHTS in cells in absence of CPT. actives 15% (n = 420,000). Potency, µM (series often up to 46.2 µM), without a hit: at the highest dose activity change, negative = growth inhibition, hits mostly inhibitors. DT40 Tdp1-/- hTDP1 cells, no CPT, ATP luminescence, 48 h; note: potency is the fitted concentration of half-maximal effect; % is set by controls: 0 for no effect and ±100 for the full control effect; nearly all actives have a fitted effect of over 55% in size
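Camptothecin absent (DMSO only). Human TDP1-complemented DT40 knockout cells, 400 cells/well, 37 °C for minimum 48 hr; ATP measured via CellTiter-Glo, 30 min dark incubation, luminescence.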
Numbers without * were called inactive; ? = inconclusive; nt = not tested or not shown; [ ] = dose if it differs, or a comment. Compounds with a hit are over-represented: about 19% of the library has one in this group of screens. Unless noted, calls come from the whole dose curve; as a rule, active = well fitted curve in the direction sought with a large enough effect; inconclusive = small, poorly fitted or top-dose-only effect, or another doubt; inactive = no such curve, though single readings can be large; an effect the other way counts as inactive or inconclusive.

SMILES	IL1B secr inh	HepG2 viability	TGFb SMAD3 inh	TDP1 block	DT40 TDP1 CPT	TDP1 cell noCPT
CCOC(=O)[C@]12CCCC=C1N(Cc1ccco1)C(=O)[C@H](CC(=O)NCc1ccc(OC)c(OC)c1)C2	15	nt	nt	nt	?	?
COc1ccc(C(=O)CCC(=O)Nc2ccc(C)c(Cl)c2)cc1	nt	4%	-2%	-2%	3%	-17%
CC(C)(C)C(=O)Nc1ccc2c(c1)C(=O)C(=O)c1ccccc1-2	nt	nt	nt	-6%	0.71µM*	0.71µM*
COc1ccc(CNC(=O)c2cccc3c(-c4cnn(C)c4)coc23)cc1OC	?	-3%	8%	nt	?	?
COc1ccc(C2=Cc3ccc(OC(C)=O)cc3OC2)cc1	-11	4%	9%	nt	?	?
CCN(c1ccccc1)S(=O)(=O)c1csc(C(N)=O)c1	12	10%	24%	nt	?	-29%
COC(=O)[C@@]12CCCN1[C@H](c1ccc(-c3cccc(Cl)c3)c(OC)c1)[C@H]1C(=O)N(C)C(=O)[C@H]12	-8	-8%	1%	5%	15µM*	16µM*
Cc1ccc(S(=O)(=O)Nc2cccnc2)cc1	22	2%	-2%	2%	?	29µM*
Cc1ccc(NC(=O)CCCOc2ccccc2)cc1S(=O)(=O)N1CCOCC1	10	-1%	-7%	-3%[56.1 µM]	?	?
O=C(O)/C=C/c1cn(-c2ccccc2)nc1-c1cc2ccccc2oc1=O	44	9%	4%	2%	-22%	17%
COc1ccc(CC(N)c2csc(NC(=O)c3cc(C(C)(C)C)nn3Cc3ccccc3)n2)cc1 (stereo not drawn)	-78*	11µM*	?	nt	5.8µM*	4.6µM*
CCC[C@H](NC(=O)[C@H](Cc1ccc(O[S+](=O)([O-])O)cc1)NC(=O)OC(C)(C)C)C(=O)NCC(=O)N[C@@H](Cc1c[nH]c2ccccc12)C(=O)N[C@@H](CCC)C(=O)N[C@@H](CC(=O)OCCc1ccccc1)C(=O)O	nt	nt	nt	3%	nt	nt
CC(C(=O)c1ccccc1)[n+]1cccc(Cl)c1 (stereo not drawn)	nt	7%	6%	nt	3%	?
O=C1COc2ccc(C(=O)COc3ccc(Cl)cc3Br)cc2N1	-28	-3%	0%	1%	?	?
CC1(C(=O)Nc2ccc3c(c2)OCO3)CCN1C(=O)Cc1cccc2ccccc12 (stereo not drawn)	6	-50%	-21%	nt	21µM*	16µM*
CCCn1c(C)nc2c(NCCN(C)C)nc(C)nc21	nt	nt	nt	6%	nt	nt
COc1ccc(OC2C=CC(c3ccccc3)OC2CO)c(C(C)=O)c1 (stereo not drawn)	nt	nt	nt	3%[21 µM]	nt	nt
NC(Cc1ccc(Cl)cc1)c1csc(NC(=O)NCCc2ccccc2)n1 (stereo not drawn)	-8	-111%	?	nt	23µM*	?
O=C(COC(=O)/C=C/c1ccc(Cl)c(Cl)c1)NC1CCCC1	20	3%	0%	1%	3%	-12%
CCOc1ccccc1C(=O)Nc1cccc(-c2ccc3nncn3n2)c1	-8	15%	5%	0%	23µM*	23µM*
COc1ccc(Br)cc1Cn1nnc(C(=O)Nc2cccc(SC)c2)c1N	nt	-17%	-3%	2%	16µM*	23µM*
Fc1ccc(-n2cc(-c3ccccc3)c3c(NN4CCOCC4)ncnc32)cc1	-73*	-53%	-12%	2%	?	23µM*
